Source: PubChem BioAssay (National Center for Advancing Translational Sciences (NCATS))
JMJD2A Tudor: qHTS Assay for Inhibitors of JMJD2A-Tudor Domain; Lysine-specific demethylase 4A (Homo sapiens), O75164; AlphaScreen JMJD2A-Tudor / H3K4me3 peptide binding; Potency, µM (top dose mostly 114 µM), usual class: inhibitors; 4.4% of 390,000 active; AID 504339, 2011; further: nearly all actives have a fitted effect of over 50% in size
BAZ2B block: qHTS Assay for Inhibitors of BAZ2B | AlphaScreen BAZ2B-H3K14Ac peptide displacement | Potency, µM (doses to about 114 µM), hits mostly inhibitors | 4.4% of 360,000 active | AID 504333, 2011; further: nearly all actives have a fitted effect of over 60% in size
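Protein-peptide AlphaScreen: BAZ2B 50 nM, b-H3K14Ac 50 nM, 1x PBS pH 7.4 + 0.01% Tween-20. Preincubation 30 min RT; cpd 30 min RT (top 110 uM); beads 20 min RT, light-protected.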
Sfp inh: qHTS Assay for Inhibitors of Bacillus subtilis Sfp phosphopantetheinyl transferase (PPTase); Biochemical Sfp PPTase activity, qHTS; Potency, µM, actives largely listed as inhibitors; 3.5% of 310,000 active; 4'-phosphopantetheinyl transferase ffp (Bacillus subtilis), Q9F4F7;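 further: the enzyme is Sfp with the accession as filed and its product quenches rhodamine fluorescence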
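Fluorescence-quenching assay with 15 nM Sfp, 5 uM rhodamine-CoA and 12.5 uM BHQ-2-labelled ybbR peptide in pH 7.6 Hepes/MgCl2 buffer. Enzyme was pre-incubated with compound for 15 min at room temperature. Rate was taken from the 30-min fluorescence change (525/598 nm).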
L3MBTL1 inh: qHTS Assay for the Inhibitors of L3MBTL1; Lethal(3)malignant brain tumor-like protein 1 (Homo sapiens), Q9Y468; AID 485360, 2010; AlphaScreen L3MBTL1–H3K9me1 peptide binding; 0.66% of 230,000 active; Potency, µM (series often up to 57.1 µM), usual class: inhibitors; further: nearly all actives have a fitted effect of over 60% in size
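Read-out is AlphaScreen signal from streptavidin donor and nickel chelate acceptor beads (10 ug/mL final each) bridging L3MBTL1 (50 nM) and biotinylated K9-monomethylated H3(1-15) peptide (75 nM), after 30 min compound exposure at room temperature.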
HP1b binding inh: HTS for Inhibitors of HP1-beta Chromodomain Interactions with Methylated Histone Tails; Chromobox protein homolog 1 (Homo sapiens), P83916; 0.56% of 390,000 active; AlphaScreen HP1-beta / biotin-H3K9me3 peptide binding; Potency, µM (highest dose often 114 µM), usual class: inhibitors; further: nearly all actives have a fitted effect of over 70% in size
Target sequence (P83916 whole entry, looked up): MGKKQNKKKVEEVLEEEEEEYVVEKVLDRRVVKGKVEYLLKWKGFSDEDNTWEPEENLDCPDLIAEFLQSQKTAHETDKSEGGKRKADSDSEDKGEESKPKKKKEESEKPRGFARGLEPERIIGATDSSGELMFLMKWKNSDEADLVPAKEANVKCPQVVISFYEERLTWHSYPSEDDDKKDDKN
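Compound inhibition of the preformed complex between 50 nM HP1-beta and 50 nM biotinylated H3K9me3 peptide was read by AlphaScreen. Buffer was PBS pH 7.4 with 0.01% Tween-20. Incubations ran 30 min at room temperature, with 10 ug/mL donor/acceptor beads.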
G9a block: qHTS Assay for Inhibitors of Histone Lysine Methyltransferase G9a | G9a H3K9 monomethylation, AlphaScreen, 2 h | 8.8% of 350,000 active | Potency, µM (top dose mostly 102 µM), usual class: inhibitors; further: nearly all actives have a fitted effect of over 75% in size
Target sequence (Q96KQ7 913-1193 limits assumed): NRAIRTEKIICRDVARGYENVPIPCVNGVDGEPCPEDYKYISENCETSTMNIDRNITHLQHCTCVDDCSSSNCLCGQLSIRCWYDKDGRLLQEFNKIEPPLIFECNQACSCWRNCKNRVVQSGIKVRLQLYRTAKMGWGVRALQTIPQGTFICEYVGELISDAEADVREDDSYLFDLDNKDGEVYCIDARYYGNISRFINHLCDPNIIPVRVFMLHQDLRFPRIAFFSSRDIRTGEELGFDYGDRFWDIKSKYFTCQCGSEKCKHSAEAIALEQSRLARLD
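Chemiluminescent proximity detection of H3K9 monomethylation, read after 10 min bead incubation in the dark. Reaction: 20 nM G9a, 500 nM biotin-H3K9 peptide, 20 uM SAM cofactor, 2 h, room temperature, following 15 min enzyme-compound preincubation.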
Of the large screens only hits and unclear results are named; the others gave an inactive call. Sampled rows, rich in hits. Any-hit rate of the full collection: about 12%. The call rests on the fitted dose curve; in most records, active means well fitted curve in the direction sought with a large enough effect; inconclusive means small, poorly fitted or top-dose-only effect, or another doubt; inactive means no such curve, though single readings can be large; an effect the other way counts as inactive or inconclusive.

CCOc1ccc(CNC(=O)C2CCCN(S(=O)(=O)c3ccc4c(c3)CCCC(=O)N4)C2)cc1 (centres undefined)	none (no result: Sfp inh, L3MBTL1 inh)
CC(C)CN1CC[C@@]2(CCCN(C(=O)c3cccc(F)c3)C2)C1	none (no result: JMJD2A Tudor, BAZ2B block, L3MBTL1 inh, HP1b binding inh)
O=C(COC(=O)Cc1c[nH]c2ccccc12)Nc1ccccc1	none
Oc1ccc(/C=N/Nc2nc(N3CCCC3)nc(N3CCCC3)n2)cc1O	JMJD2A Tudor inconclusive, Sfp inh 20µM, G9a block 10µM
Fc1ccc(C2=Nn3c(nnc3-c3ccco3)SC2)cc1	Sfp inh inconclusive (no result: G9a block)
Cc1ccc2cc(C#N)c(N3CCCC3)nc2c1C	Sfp inh 20µM, G9a block inconclusive
CCOC(=O)c1ccc(NC(=O)Cn2nc(C)c3nn(-c4ccc(Cl)cc4)c(C)c3c2=O)cc1	none (no result: Sfp inh, L3MBTL1 inh)
Nc1nc(Nc2cccc(F)c2)nc2ccccc12	BAZ2B block inconclusive, G9a block 56.2µM
Cc1ccc(NC(=O)CSc2ccccc2)cc1S(=O)(=O)N1CCCCC1	none (no result: Sfp inh)
CC1(C)CC(=O)C(Sc2nnc(-c3ccc(O)cc3)n2CC2CCCO2)C(=O)C1 (centres undefined)	BAZ2B block inconclusive, Sfp inh 45µM, G9a block 28µM
Cc1ccc(S(=O)(=O)N2CCN(c3nc(-c4ccc(CN5CCNCC5)s4)nc4ccccc34)CC2)cc1	JMJD2A Tudor inconclusive (no result: BAZ2B block, Sfp inh, L3MBTL1 inh, G9a block)
Cc1cc(C)c(S(=O)(=O)/N=C2/C=C(SCC(=O)O)C(=O)c3ccccc32)cc1C	JMJD2A Tudor 25µM, BAZ2B block 35µM, Sfp inh 22µM, HP1b binding inh 35µM, G9a block 5.6µM (no result: L3MBTL1 inh)
Cc1cc(C)nc(NCC(O)COc2ccccc2C)n1 (centres undefined)	G9a block 45µM
CC(=O)Nc1ccc(C(=O)CSc2nnc3cc(C)c4ccccc4n23)cc1	none (no result: Sfp inh, L3MBTL1 inh)
C/C=C/C(=O)N1CC2(CC(c3cccc(NC(=O)/C(C)=C/C)c3)=NO2)C[C@H]1C(N)=O (some centres undefined)	none (no result: L3MBTL1 inh)
CCCCCC(=O)NNC(=O)c1ccc(-c2ccccc2)cc1	none
COC(=O)c1sc2nc(CSc3nc4ccc(C)cc4[nH]3)[nH]c(=O)c2c1C	G9a block inconclusive (no result: L3MBTL1 inh)
COc1ccc(-c2c(=O)n(OCc3ccccc3[N+](=O)[O-])c3ccccc3[n+]2[O-])c(OC)c1	G9a block 45µM
CC(=O)/C(=N/Nc1ccc([N+](=O)[O-])cc1)N1CCCc2ccccc21	JMJD2A Tudor inconclusive, BAZ2B block inconclusive, HP1b binding inh inconclusive, G9a block 22µM (no result: L3MBTL1 inh)
COc1ccc(S(=O)(=O)Nc2ccccc2C(=O)Nc2nc(-c3ccc(F)cc3)cs2)cc1OC	JMJD2A Tudor inconclusive, BAZ2B block inconclusive, G9a block inconclusive
O=C1C(=O)N(CCCn2ccnc2)C(c2cccc(Br)c2)/C1=C(\O)c1ccc2c(c1)OCCO2 (centres undefined)	JMJD2A Tudor inconclusive, G9a block inconclusive (no result: L3MBTL1 inh)
Cc1ccc(OCC(=O)Nc2cc(NC(=O)COc3ccc(C)cc3)cc(C(=O)O)c2)cc1	G9a block inconclusive
CC(=O)N(CCP(=O)(c1ccccc1)c1ccccc1)Cc1ccco1	none
Cc1ccc(C2(C(F)(F)F)NC(=O)N3N=C4CCCCCN4C3=C2C#N)cc1 (centres undefined)	none (no result: L3MBTL1 inh)
COc1ccc(NC(=S)Nc2ccc3nsnc3c2)cc1	JMJD2A Tudor inconclusive, Sfp inh 56.2µM, HP1b binding inh inconclusive, G9a block 2µM
CN(CC(=O)Nc1cc([N+](=O)[O-])ccc1Cl)Cc1ccc(Br)cc1	JMJD2A Tudor inconclusive, BAZ2B block inconclusive, Sfp inh inconclusive, G9a block 11.2µM
CCNc1cc2c(cc1O)CCC1C2CCC2(C)C(O)CCC12 (centres undefined)	JMJD2A Tudor 89.1µM, HP1b binding inh inconclusive (no result: BAZ2B block, Sfp inh, L3MBTL1 inh, G9a block)
COc1cccc(N=Nc2c(N)[nH][nH]c2=O)c1	G9a block 4.5µM
O=C(CSc1nc2ccccc2n1Cc1cccc(F)c1)NCc1ccccc1	none (no result: Sfp inh, L3MBTL1 inh)
CC1CCc2[nH]c3ccc(C(=O)N(C)CC(=O)Nc4ccccc4Cl)cc3c2C1 (centres undefined)	JMJD2A Tudor inconclusive, BAZ2B block inconclusive, G9a block 50µM (no result: Sfp inh)
CC(Cc1n[nH]c(=S)o1)c1ccccc1 (centres undefined)	JMJD2A Tudor inconclusive, BAZ2B block inconclusive, G9a block 8.9µM
C=CCc1cc(C)ccc1OCCOCCn1ccnc1	JMJD2A Tudor 3.2µM, BAZ2B block 32µM, HP1b binding inh 28µM, G9a block 10µM
O=C(CSc1nc2ccccc2n1Cc1cccc(C(F)(F)F)c1)NCc1ccccc1	none (no result: Sfp inh, L3MBTL1 inh)
CC(=O)c1sc2nc(CSc3nnnn3-c3ccccc3)[nH]c(=O)c2c1C	BAZ2B block inconclusive, Sfp inh inconclusive, L3MBTL1 inh inconclusive, G9a block 56µM
COc1ccc(-c2c(=O)n(OC)c3ccccc3[n+]2[O-])cc1OC	Sfp inh 56µM, G9a block 32µM (no result: L3MBTL1 inh)
O=c1cc(-c2ccc([N+](=O)[O-])cc2)nc2cc(-c3ccc(F)cc3)[nH]n12	Sfp inh 45µM
